# The full list was thinned out, with the strongest signals kept by preference.
# B1: Epa3 (Candida glabrata), Q6VBI8_CANGB (protein)
# chain: MGSSHHHHHHSSGLVPRGSHMNDLGFSLFEKRELSSQNPFGYPIGCSPQDVAIIPGLTMELYSYPIVSGTPPNCYDASYVDPEYPRTGYLKRKMVGKSTGVTGNLNYKYSVEKACMVKYGNLPAGYNYNEPLTVSNFTMILYGYFKAQTTGLHTFFVNADDLLYINFGAGNAFDCCKREDSKTKLGEYVAYDIWHVDSSKNKVSLFLEKDLYYPIRMFFNNIGKDSSLDLSFSVNGATDQISDFSGYLYSVPDQPDTCPAHIGYDTTCR
# Experiments:
# Experiment in all cases: glycan array binding signal (z-score within array); higher = stronger binding
# Conditions in all cases: glycan notation: IUPAC condensed, linker removed
# [1] = target: Fuc(a1-2)Gal(b1-4)GlcNAc(b1-3)Gal(b1-4)GlcNAc
# Method in brief: (§1)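 The binding signal is a Z-score computed within each array. Data were drawn from 3228 arrays in the Consortium for Functional Glycomics database, restricted to those with a known protein sequence. Scores were averaged over arrays of the same protein sequence at different concentrations or buffers, and over linkers, and negative values can be taken as non-binding.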
# [2] = target: Fuc(a1-2)Gal(b1-4)GlcNAc(b1-3)Gal(b1-4)GlcNAc(b1-2)Man(a1-3)[Fuc(a1-2)Gal(b1-4)GlcNAc(b1-3)Gal(b1-4)GlcNAc(b1-2)Man(a1-6)]Man(b1-4)GlcNAc(b1-4)GlcNAc
# Method in brief: as §1
# [3] = target: Fuc(a1-2)Gal(b1-4)[Fuc(a1-3)]GlcNAc
# Method in brief: as §1
# [4] = target: Fuc(a1-2)Gal(b1-4)[Fuc(a1-3)]GlcNAc(b1-2)Man(a1-3)[Fuc(a1-2)Gal(b1-4)[Fuc(a1-3)]GlcNAc(b1-2)Man(a1-6)]Man(b1-4)GlcNAc(b1-4)[Fuc(a1-6)]GlcNAc
# Method in brief: as §1
# [5] = target: Fuc(a1-2)Gal(b1-4)[Fuc(a1-3)]GlcNAc(b1-2)[Fuc(a1-2)Gal(b1-4)[Fuc(a1-3)]GlcNAc(b1-4)]Man(a1-3)[Fuc(a1-2)Gal(b1-4)[Fuc(a1-3)]GlcNAc(b1-2)Man(a1-6)]Man(b1-4)GlcNAc(b1-4)GlcNAc
# Method in brief: as §1
# [6] = target: Fuc(a1-2)Gal(b1-4)[Fuc(a1-3)]GlcNAc(b1-3)GalNAc
# Method in brief: as §1
# [7] = target: Fuc(a1-2)Gal(b1-4)[Fuc(a1-3)]GlcNAc(b1-3)[Neu5Ac(a2-6)Gal(b1-4)GlcNAc(b1-6)]Gal(b1-4)Glc
# Method in brief: as §1
# [8] = target: Fuc(a1-2)Gal6S(b1-4)Glc6S
# Method in brief: as §1
# [9] = target: Fuc(a1-2)[Gal(a1-3)]Gal(b1-4)GlcNAc(b1-2)Man(a1-3)[Fuc(a1-2)[Gal(a1-3)]Gal(b1-4)GlcNAc(b1-2)Man(a1-6)]Man(b1-4)GlcNAc(b1-4)GlcNAc
# Method in brief: as §1
# [10] = target: Fuc(a1-2)[Gal(a1-3)]Gal(b1-4)[Fuc(a1-3)]GlcNAc(b1-3)GalNAc
# Method in brief: as §1
# [11] = target: Fuc(a1-2)[GalNAc(a1-3)]Gal(b1-3)GlcNAc
# Method in brief: as §1
# [12] = target: Fuc(a1-2)[GalNAc(a1-3)]Gal(b1-3)GlcNAc(b1-2)Man(a1-3)[Fuc(a1-2)[GalNAc(a1-3)]Gal(b1-3)GlcNAc(b1-2)Man(a1-6)]Man(b1-4)GlcNAc(b1-4)[Fuc(a1-6)]GlcNAc
# Method in brief: as §1
# [13] = target: Fuc(a1-2)[GalNAc(a1-3)]Gal(b1-4)GlcNAc(b1-3)Gal(b1-4)GlcNAc
# Method in brief: as §1
# [14] = target: Fuc(a1-2)[GalNAc(a1-3)]Gal(b1-4)[Fuc(a1-3)]GlcNAc(b1-3)GalNAc
# Method in brief: as §1
# [15] = target: Fuc(a1-3)[GalNAc(b1-4)]GlcNAc
# Method in brief: as §1
# [16] = target: Gal(a1-3)Gal(b1-3)[Fuc(a1-4)]GlcNAc(b1-2)Man(a1-3)[Gal(a1-3)Gal(b1-3)[Fuc(a1-4)]GlcNAc(b1-2)Man(a1-6)]Man(b1-4)GlcNAc(b1-4)GlcNAc
# Method in brief: as §1
# Gal(b1-3)Gal(b1-4)GlcNAc = target: Gal(b1-3)Gal(b1-4)GlcNAc
# Method in brief: as §1
# Gal(b1-3)GalNAc = target: Gal(b1-3)GalNAc
# Method in brief: as §1
# [17] = target: Gal(b1-3)GalNAc(a1-3)[Fuc(a1-2)]Gal(b1-4)Glc
# Method in brief: as §1
# [18] = target: Gal(b1-3)GalNAc(a1-3)[Fuc(a1-2)]Gal(b1-4)GlcNAc
# Method in brief: as §1
# Gal(b1-3)GalNAc(b1-3)Gal = target: Gal(b1-3)GalNAc(b1-3)Gal
# Method in brief: as §1
# [19] = target: Gal(b1-3)GalNAc(b1-3)Gal(a1-4)Gal(b1-4)Glc
# Method in brief: as §1
# [20] = target: Gal(b1-3)GalNAc(b1-4)Gal(b1-4)Glc
# Method in brief: as §1
# [21] = target: Gal(b1-3)GalNAc(b1-4)[Neu5Ac(a2-3)]Gal(b1-4)Glc
# Method in brief: as §1
# Gal(b1-3)GlcNAc = target: Gal(b1-3)GlcNAc
# Method in brief: as §1
# [22] = target: Gal(b1-3)[Fuc(a1-4)]GlcNAc
# Method in brief: as §1
# [23] = target: Gal(b1-3)[Neu5Ac(a2-6)]GalNAc
# Method in brief: as §1
# [24] = target: Gal(b1-3)[Neu5Ac(b2-6)]GalNAc
# Method in brief: as §1
# [25] = target: Gal(b1-4)GalNAc(b1-3)[Fuc(a1-2)]Gal(b1-4)GlcNAc
# Method in brief: as §1
# [26] = target: Gal(b1-4)GlcNAc(b1-2)[Gal(b1-4)GlcNAc(b1-6)]Man(a1-6)[Gal(b1-4)GlcNAc(b1-2)Man(a1-3)]Man(b1-4)GlcNAc(b1-4)[Fuc(a1-6)]GlcNAc
# Method in brief: as §1
# [27] = target: Gal(b1-4)GlcNAc(b1-3)Gal(b1-4)GlcNAc(b1-2)[Gal(b1-4)GlcNAc(b1-3)Gal(b1-4)GlcNAc(b1-6)]Man(a1-6)[Gal(b1-4)GlcNAc(b1-3)Gal(b1-4)GlcNAc(b1-2)Man(a1-3)]Man(b1-4)GlcNAc(b1-4)[Fuc(a1-6)]GlcNAc
# Method in brief: as §1
# GalNAc(b1-3)GlcNAc = target: GalNAc(b1-3)GlcNAc
# Method in brief: as §1
# GalNAc3S(b1-4)GlcNAc = target: GalNAc3S(b1-4)GlcNAc
# Method in brief: as §1
# Glc(b1-4)Glc = target: Glc(b1-4)Glc
# Method in brief: as §1
# [28] = target: GlcNAc(a1-3)Gal(b1-4)GlcNAc
# Method in brief: as §1
# [29] = target: GlcNAc(b1-2)[GlcNAc(b1-4)]Man(a1-3)[GlcNAc(b1-4)][GlcNAc(b1-2)[GlcNAc(b1-6)]Man(a1-6)]Man(b1-4)GlcNAc(b1-4)[Fuc(a1-6)]GlcNAc
# Method in brief: as §1
# [30] = target: GlcNAc(b1-3)Gal(b1-4)GlcNAc(b1-3)Gal(b1-4)GlcNAc(b1-2)Man(a1-3)[GlcNAc(b1-3)Gal(b1-4)GlcNAc(b1-3)Gal(b1-4)GlcNAc(b1-2)Man(a1-6)]Man(b1-4)GlcNAc(b1-4)[Fuc(a1-6)]GlcNAc
# Method in brief: as §1
# [31] = target: GlcNAc(b1-3)[GlcNAc(b1-6)]GalNAc
# Method in brief: as §1
# Kdn(a2-6)Gal(b1-4)GlcNAc = target: Kdn(a2-6)Gal(b1-4)GlcNAc
# Method in brief: as §1
# [32] = target: Man(a1-2)Man(a1-3)[Man(a1-6)]Man(a1-6)[Man(a1-2)Man(a1-3)]Man(b1-4)GlcNAc(b1-4)GlcNAc
# Method in brief: as §1
# [33] = target: Man(a1-3)[Man(a1-6)]Man(a1-6)[Man(a1-3)]Man(b1-4)GlcNAc(b1-4)GlcNAc
# Method in brief: as §1
# [34] = target: Neu5Ac(a2-3)Gal(b1-3)GalNAc6S
# Method in brief: as §1
# [35] = target: Neu5Ac(a2-3)Gal(b1-3)GlcNAc(b1-4)Gal(b1-4)Glc
# Method in brief: as §1
# [36] = target: Neu5Ac(a2-3)Gal(b1-3)GlcNAc(b1-6)GalNAc
# Method in brief: as §1
# Neu5Ac(a2-3)Gal(b1-4)Glc = target: Neu5Ac(a2-3)Gal(b1-4)Glc
# Method in brief: as §1
# [37] = target: Neu5Ac(a2-3)Gal(b1-4)GlcNAc(b1-2)[Neu5Ac(a2-3)Gal(b1-4)GlcNAc(b1-4)]Man(a1-3)[GlcNAc(b1-4)][Neu5Ac(a2-3)Gal(b1-4)GlcNAc(b1-4)Man(a1-6)]Man(b1-4)GlcNAc(b1-4)GlcNAc
# Method in brief: as §1
# [38] = target: Neu5Ac(a2-3)Gal(b1-4)GlcNAc(b1-3)Gal
# Method in brief: as §1
# [39] = target: Neu5Ac(a2-3)Gal(b1-4)GlcNAc(b1-3)Gal(b1-4)GlcNAc(b1-3)Gal(b1-4)GlcNAc
# Method in brief: as §1
# Neu5Ac(a2-3)GalNAc = target: Neu5Ac(a2-3)GalNAc
# Method in brief: as §1
# [40] = target: Neu5Ac(a2-6)Gal(b1-4)GlcNAc(b1-2)Man(a1-3)[Gal(b1-4)GlcNAc(b1-2)Man(a1-6)]Man(b1-4)GlcNAc(b1-4)GlcNAc
# Method in brief: as §1
# [41] = target: Neu5Ac(a2-6)GalNAc(b1-4)GlcNAc6S
# Method in brief: as §1
# [42] = target: Neu5Ac(a2-8)Neu5Ac(a2-3)[Gal(b1-3)GalNAc(b1-4)]Gal(b1-4)Glc
# Method in brief: as §1
# [43] = target: Neu5Ac(a2-8)Neu5Ac(a2-8)Neu5Ac
# Method in brief: as §1
# Neu5Gc(a2-6)GalNAc = target: Neu5Gc(a2-6)GalNAc
# Method in brief: as §1
binder,measurement,setting,value
B1,glycan array binding signal (z-score),[1],-0.314
same,glycan array binding signal (z-score),[2],0.01
same,glycan array binding signal (z-score),[3],-0.32
same,glycan array binding signal (z-score),[4],0.042
same,glycan array binding signal (z-score),[5],0.047
same,glycan array binding signal (z-score),[6],0.718
same,glycan array binding signal (z-score),[7],-0.262
same,glycan array binding signal (z-score),[8],0.004
same,glycan array binding signal (z-score),[9],-0.263
same,glycan array binding signal (z-score),[10],0.123
same,glycan array binding signal (z-score),[11],-0.201
same,glycan array binding signal (z-score),[12],-0.205
same,glycan array binding signal (z-score),[13],-0.246
same,glycan array binding signal (z-score),[14],2.94
same,glycan array binding signal (z-score),[15],0.843
same,glycan array binding signal (z-score),[16],-0.23
same,glycan array binding signal (z-score),Gal(b1-3)Gal(b1-4)GlcNAc,3.61
same,glycan array binding signal (z-score),Gal(b1-3)GalNAc,2.99
same,glycan array binding signal (z-score),[17],3.57
same,glycan array binding signal (z-score),[18],3.87
same,glycan array binding signal (z-score),Gal(b1-3)GalNAc(b1-3)Gal,8.62
same,glycan array binding signal (z-score),[19],3.07
same,glycan array binding signal (z-score),[20],17
same,glycan array binding signal (z-score),[21],2.86
same,glycan array binding signal (z-score),Gal(b1-3)GlcNAc,-0.202
same,glycan array binding signal (z-score),[22],-0.142
same,glycan array binding signal (z-score),[23],4.98
same,glycan array binding signal (z-score),[24],0.622
same,glycan array binding signal (z-score),[25],-0.192
same,glycan array binding signal (z-score),[26],-0.134
same,glycan array binding signal (z-score),[27],0.064
same,glycan array binding signal (z-score),GalNAc(b1-3)GlcNAc,-0.122
same,glycan array binding signal (z-score),GalNAc3S(b1-4)GlcNAc,-0.277
same,glycan array binding signal (z-score),Glc(b1-4)Glc,-0.201
same,glycan array binding signal (z-score),[28],-0.2
same,glycan array binding signal (z-score),[29],-0.314
same,glycan array binding signal (z-score),[30],0.201
same,glycan array binding signal (z-score),[31],-0.176
same,glycan array binding signal (z-score),Kdn(a2-6)Gal(b1-4)GlcNAc,-0.334
same,glycan array binding signal (z-score),[32],-0.175
same,glycan array binding signal (z-score),[33],-0.086
same,glycan array binding signal (z-score),[34],-0.264
same,glycan array binding signal (z-score),[35],0.022
same,glycan array binding signal (z-score),[36],-0.336
same,glycan array binding signal (z-score),Neu5Ac(a2-3)Gal(b1-4)Glc,-0.174
same,glycan array binding signal (z-score),[37],-0.312
same,glycan array binding signal (z-score),[38],-0.282
same,glycan array binding signal (z-score),[39],-0.435
same,glycan array binding signal (z-score),Neu5Ac(a2-3)GalNAc,-0.308
same,glycan array binding signal (z-score),[40],-0.331
same,glycan array binding signal (z-score),[41],-0.236
same,glycan array binding signal (z-score),[42],2.2
same,glycan array binding signal (z-score),[43],-0.342
same,glycan array binding signal (z-score),Neu5Gc(a2-6)GalNAc,-0.066

# From the supplement of paper PMC8728848
